Results taken from PubChem BioAssay AID651642 (Sanford-Burnham Center for Chemical Genomics, 2012).
Calls of active or inactive are those of the source.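 How the source made its calls: active means average half-effect concentration of 10 µM or less in every one of the four cell panels; inactive means the rest.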

These compounds were tested on H9c2 (assay: cardiomyocyte survival under oxidative or metabolic stress – cell-based, panel, H9c2 and HL-1, H2O2, 2-deoxyglucose, ATP luminescence, SAR follow-up (AID 651642)). Conditions: H9c2/HL-1 cardiomyocyte 2-deoxyglucose damage, mean of runs, with 2-deoxyglucose.

Structure (SMILES) | outcome
COc1cc(-c2cc(C(=O)Nc3cccc(C(C)=O)c3)c3ccccc3n2)cc(OC)c1OC | inactive
COC(=O)CNC(=O)c1cccc(NC(=O)c2cc(-c3cc(OC)c(OC)c(OC)c3)nc3ccccc23)c1 | active
COc1cc(-c2cc(C(=O)NCC(=O)Nc3cccc(C(C)=O)c3)c3cccc(Cl)c3n2)cc(OC)c1OC | inactive
COc1ccc2c(c1OC)C(=O)N1c3ccccc3C(=O)N(Cc3ccc(C)cc3)C21 (configuration not stated) | inactive
COc1ccc2c(c1OC)C(=O)N1c3ccccc3C(=O)N(Cc3ccccc3Br)C21 (configuration not stated) | inactive
COc1cc(-c2cc(C(=O)NCC(=O)O)c3ccccc3n2)cc(OC)c1OC | inactive
COc1ccc2c(c1OC)C(=O)N1c3ccccc3C(=O)N(Cc3ccccn3)C21 (configuration not stated) | inactive
COc1ccc2c(c1OC)C(=O)N1c3ccccc3C(=O)N(Cc3cccc(C)c3)C21 (configuration not stated) | inactive
COc1cc(-c2cc(C(=O)NCC(=O)Nc3cccc(C(C)=O)c3)c3ccccc3n2)cc(OC)c1OC | active
COc1cc(-c2cc(C(=O)Nc3cccc(C(=O)NC4CC4)c3)c3ccccc3n2)cc(OC)c1OC | inactive
COc1cc(-c2cc(C(=O)Nc3cccc(C(N)=O)c3)c3ccccc3n2)cc(OC)c1OC | inactive
COc1ccc2c(c1OC)C(=O)N1c3ccccc3C(=O)N(Cc3ccccc3Cl)C21 (configuration not stated) | inactive
COc1ccc2nc(-c3cc(OC)c(OC)c(OC)c3)cc(C(=O)NCC(=O)Nc3ccc(C(C)=O)cc3)c2c1 | active
COC(=O)CNC(=O)c1cc(-c2cc(OC)c(OC)c(OC)c2)nc2ccccc12 | inactive
COc1cc(-c2cc(C(=O)Nc3cccc(C(=O)N(C)C)c3)c3ccccc3n2)cc(OC)c1OC | inactive
COc1cc(-c2cc(C(=O)Nc3cccc(C(C)=O)c3)c3cc(C)ccc3n2)cc(OC)c1OC | inactive

Structure (SMILES) | outcome
COc1cc(-c2cc(C(=O)Nc3cccc(C(C)=O)c3)c3cc(Br)ccc3n2)cc(OC)c1OC | inactive
COc1ccc2c(c1OC)C(=O)N1c3ccccc3C(=O)N(Cc3cccc(Cl)c3Cl)C21 (configuration not stated) | active
COc1cc(-c2cc(C(=O)Nc3cccc(C(C)=O)c3)c3cccc(Cl)c3n2)cc(OC)c1OC | inactive
COc1ccc2c(c1OC)C(=O)N1c3ccccc3C(=O)N(Cc3ccc(C)cc3C)C21 (configuration not stated) | inactive
COc1ccc2c(c1OC)C(=O)N1c3ccccc3C(=O)N(Cc3c(Cl)cccc3Cl)C21 (configuration not stated) | inactive
COc1cc(-c2cc(C(=O)Nc3cccc(-c4nn[nH]n4)c3)c3ccccc3n2)cc(OC)c1OC | inactive
COc1cc(-c2cc(C(=O)NCC(=O)Nc3cccc(C(C)=O)c3)c3cc(Br)ccc3n2)cc(OC)c1OC | active
COc1ccc2nc(-c3cc(OC)c(OC)c(OC)c3)cc(C(=O)Nc3cccc(C(C)=O)c3)c2c1 | inactive
CCOC(=O)c1cccc(NC(=O)CNC(=O)c2cc(-c3cc(OC)c(OC)c(OC)c3)nc3ccc(Br)cc23)c1 | active
COc1cc(-c2cc(C(=O)Nc3cccc(C(=O)Nc4ccccc4)c3)c3ccccc3n2)cc(OC)c1OC | active
CCOC(=O)c1cccc(NC(=O)CNC(=O)c2cc(-c3cc(OC)c(OC)c(OC)c3)nc3ccc(F)cc23)c1 | active
COc1ccc2nc(-c3cc(OC)c(OC)c(OC)c3)cc(C(=O)NCC(=O)Nc3cccc(C(C)=O)c3)c2c1 | active
COc1ccc2c(c1OC)C(=O)N1c3ccccc3C(=O)N(Cc3cccc(F)c3)C21 (configuration not stated) | inactive
COc1ccc2c(c1OC)C(=O)N1c3ccccc3C(=O)N(Cc3ccccc3C)C21 (configuration not stated) | inactive
CCNC(=O)c1cccc(NC(=O)c2cc(-c3cc(OC)c(OC)c(OC)c3)nc3ccccc23)c1 | inactive
CCOC(=O)c1cccc(NC(=O)c2cc(-c3cc(OC)c(OC)c(OC)c3)nc3ccc(OC)cc23)c1 | inactive
